For 40 compounds, Potency results are on record in PubChem BioAssay (Tox21).

“And” between values parts separate entries of the source, which are not always exact repeats. Identical values can stand only once. Inconclusive results are not listed. Where a call stands in place of a potency, no number is given. The source made the active and inactive calls. Calls follow the shape of the dose curve; as a rule, active = well fitted cell-killing curve with a large enough effect in the repeat runs; inconclusive = weak or mixed curves, or effect the other way; inactive = no such curve, though single readings can be large or run the other way.
Potency is read from the fitted curve at half-maximal effect.

The assay in a line: qHTS assay to identify small molecule antagonists of the vitamin D receptor (VDR) signaling pathway - cell viability counter screen (AID 743225). Also: nearly all actives have a fitted effect of over 50% in size. The settings on record: VDR-bla HEK293T viability, CellTiter-Glo luminescence, 16 h; series mostly up to 61 µM. An excerpt: U.S. Tox21 Program National Center for Advancing Translational Sciences [NCATS] NIH Chemical Genomics Center [NCGC] U.S. Environmental Protection Agency [EPA] National Institutes of Environmental Health Sciences [NIEHS] National Toxicology Program [NTP] U.S. Food and Drug Administration [FDA] Tox21 Assay Overview: The vitamin D receptor (VDR), a member of nuclear hormone receptor superfamily, plays a critical role in calcium homeostasis and bone metabolism. It is also involved in cell differentiation and growth, and thrombogenicity. To identify the compounds that inhibit VDR signaling, the VDR-UAS-bla HEK 293T cell line (Invitrogen, Carlsbad, CA, USA) containing a beta-lactamase reporter gene under the control of an upstream activator sequence (UAS) was used to screen the Tox21 10K compound library. The cytotoxicity of the Tox21 compound library against the VDR-bla cell line was tested in parallel by measuring the cell viability using CellTiter-Glo assay (Promega, Madison, WI) in the same wells.
Tox21 Assay Protocol Summary: VDR-bla cells were dispensed at 2,000 cells/5 uL of assay medium per well into black wall/clear-bottom 1536-well plates using a Multidrop Combi (Thermo Fisher Scientific, Waltham, MA) dispenser. After the assay plates were incubated at a 37C and 5% CO2 for 4 h, 23 nL of compounds dissolved in DMSO, positive controls or DMSO only was transferred to the assay plate by a Pintool station (Kalypsys, San Diego, CA), followed by addition of 1 uL of 1-alpha, 25-Dihydroxy Vitamin D3 (3 nM, final concentration in the wells) using a Bioraptr Flying Reagent Dispenser (FRD) workstation (Beckman Coulter, Indianapolis, IN). The plates were incubated at 37C and 5% CO2 for 16 h, and then 1 uL of LiveBLAzerTM B/G FRET substrate was added using a Bioraptr FRD. The plates were incubated at room temperature for 2 h and fluorescence intensity was measured by an Envision plate reader (PerkinElmer, Shelton, CT). For cell viability readout that measures cytotoxicity, 3 ul/well of CellTiter-Glo reagent was added into the assay plates using a Bioraptr FRD. After 30 min incubation at room temperature, the luminescence intensity in the plates was measured using a ViewLux plate reader (PerkinElmer).
On the technique in general: qHTS replaces the single test concentration by a dilution series.
Turning to `CCCCC(CC)COC(=O)c1ccc(O)cc1` (stereo not given), the Potency is 15.4 µM (active) and 38.9 µM (active).

With `Cc1occc1SSc1ccoc1C`, the Potency result is “inactive”.

Turning to `c1ccc(Nc2cccc3ccccc23)cc1`, the Potency result was “inactive”.

In the case of `Cc1ccc(CCn2c3c(c4cc(Cl)ccc42)CN(C)CC3)cn1`, the Potency entry was “inactive”.

Turning to `COc1cccc(CCc2ccccc2OCC(CN(C)C)OC(=O)CCC(=O)O)c1` (stereo not given), the Potency entry was “inactive”.

Consider `C[Si](C)(C)Cl`, for which the Potency entry was “inactive”.

Consider `CCCCCCCOC(=O)c1ccc(O)cc1`, for which the Potency is 38.9 µM (active).

`COc1ccc(-n2nc(CCC(=O)N(C)O)cc2-c2ccc(Cl)cc2)cc1`: the Potency result is “inactive”.

In the case of `CCCCCCCC/C=C\CCCCCCCC(=O)OCCOC(=O)CCCCCCC/C=C\CCCCCCCC`, the Potency result is “inactive”.

Consider `O=C1OC(OC(=O)c2cccnc2Nc2cccc(C(F)(F)F)c2)c2ccccc21` (stereo not given), for which the Potency entry was “inactive”.

As for `CC(C)c1cccc(C(C)C)c1N1C(=O)c2ccc(O)cc2C1=O`, the Potency is 49 µM (active).

On to `CCCCCCC(C)OC(=O)COc1nc(F)c(Cl)c(N)c1Cl` (stereo not given), for which the Potency is 49 µM (active).

For `CCNc1nc(NC(C)CC)nc(OC)n1` (stereo not given), the Potency result is “inactive”.

On to `CCCCCCCC/C=C/CCCOC(C)=O`, for which the Potency entry is “inactive”.

On to `C=CCCCCCCC=C`, for which the Potency result is “inactive”.

Regarding `CN(C)c1ccc(N=Nc2ccccc2C(=O)O)cc1`, the Potency entry was “inactive”.

In the case of `O=C(O)CCCCCCC(=O)O`, the Potency result is “inactive”.

For the compound `S=C(SSSSSSC(=S)N1CCCCC1)N1CCCCC1`, the Potency entry was “inactive”.

In the case of `Cn1cnc2ncnc(N)c21`, the Potency entry is “inactive”.

As to `C=CC(=O)OCCC#N`, the Potency result is “inactive”.

Turning to `c1cc(OCC2CO2)cc(OCC2CO2)c1` (stereo not given), the Potency entry was “inactive”.

Take `SCCCCCCCCS`: the Potency entry was “inactive”.

`ClC/C=C\CCl`: the Potency entry was “inactive”.

For `c1ccc(Sc2ccccc2)cc1`, the Potency entry is “inactive”.

In the case of `NCCCCCCNCCCCCCN`, the Potency entry is “inactive”.

On to `CCCCCCCC/C=C\CCCCCCCC(=O)NCc1ccc(O)c(OC)c1`, for which the Potency was 21.3 µM (active).

As for `CC1CCCNC1` (stereo not given), the Potency result was “inactive”.

As for `Cc1cn[nH]c1`, the Potency result is “inactive”.

As for `CCCN(CCc1cccs1)[C@H]1CCc2c(O)cccc2C1`, the Potency result was “inactive”.

Take `C=C[C@](C)(O)CC[C@@H]1[C@@]2(C)CCCC(C)(C)[C@@H]2CC[C@@]1(C)O`: the Potency is 43.6 µM (active).

On to `CC(C)(C)C1=CC(=O)C=C(C(C)(C)C)C1=O`, for which the Potency result was “inactive”.

For the compound `COC(=O)CC#N`, the Potency result was “inactive”.

Regarding `CC(=O)OC(OC(C)=O)c1ccc([N+](=O)[O-])o1`, the Potency was 49.8 µM (active).

Turning to `CCCSS/C(CCO)=C(\C)N(C=O)Cc1cnc(C)nc1N`, the Potency entry was “inactive”.

`CCCCCCC(C)Nc1ccc(Nc2ccccc2)cc1` (stereo not given): the Potency is 43.6 µM (active).

As for `CC(CN(C)C)CN1c2ccccc2CCc2ccccc21` (stereo not given), the Potency result was “inactive”.

As to `CCCOc1sc(C(=O)N2CCC(c3cc(CN)ccc3F)CC2)c(C)c1Br`, the Potency was 35.7 µM (active).

As to `CC1=C(/C=C/C(C)=C/C=C/C(C)=C/C(=O)Nc2ccc(O)cc2)C(C)(C)CCC1`, the Potency was 14.2 µM (active) and 10.7 µM (active).

Take `CCCCCCCCCCCCCCNCCO`: the Potency result was “inactive”.

On to `CCN(CC)CCOc1ccc(C(O)(Cc2ccc(Cl)cc2)c2ccc(C)cc2)cc1` (stereo not given), for which the Potency was 23.9 µM (active).
